# Values joined by “and” are separate entries in the source; they are usually repeats but may differ in a detail not shown here. Equal entries are not always repeated.
# Assays:
# [1] = target: Mast/stem cell growth factor receptor Kit (Homo sapiens) (UniProt P10721); conditions: at 1 µM
# [2] = tested on: Mast/stem cell growth factor receptor Kit (Homo sapiens), P10721 [D816V]; conditions: at 0.1 µM
# [3] = tested on: Mast/stem cell growth factor receptor Kit (Homo sapiens), P10721 [D816V]; conditions: at 1 µM
# [4] = tested on: Mast/stem cell growth factor receptor Kit (Homo sapiens), P10721 [T670I]; conditions: at 0.1 µM
# Chain of Mast/stem cell growth factor receptor Kit (Homo sapiens), P10721 [T670I] (P10721 whole entry T670I): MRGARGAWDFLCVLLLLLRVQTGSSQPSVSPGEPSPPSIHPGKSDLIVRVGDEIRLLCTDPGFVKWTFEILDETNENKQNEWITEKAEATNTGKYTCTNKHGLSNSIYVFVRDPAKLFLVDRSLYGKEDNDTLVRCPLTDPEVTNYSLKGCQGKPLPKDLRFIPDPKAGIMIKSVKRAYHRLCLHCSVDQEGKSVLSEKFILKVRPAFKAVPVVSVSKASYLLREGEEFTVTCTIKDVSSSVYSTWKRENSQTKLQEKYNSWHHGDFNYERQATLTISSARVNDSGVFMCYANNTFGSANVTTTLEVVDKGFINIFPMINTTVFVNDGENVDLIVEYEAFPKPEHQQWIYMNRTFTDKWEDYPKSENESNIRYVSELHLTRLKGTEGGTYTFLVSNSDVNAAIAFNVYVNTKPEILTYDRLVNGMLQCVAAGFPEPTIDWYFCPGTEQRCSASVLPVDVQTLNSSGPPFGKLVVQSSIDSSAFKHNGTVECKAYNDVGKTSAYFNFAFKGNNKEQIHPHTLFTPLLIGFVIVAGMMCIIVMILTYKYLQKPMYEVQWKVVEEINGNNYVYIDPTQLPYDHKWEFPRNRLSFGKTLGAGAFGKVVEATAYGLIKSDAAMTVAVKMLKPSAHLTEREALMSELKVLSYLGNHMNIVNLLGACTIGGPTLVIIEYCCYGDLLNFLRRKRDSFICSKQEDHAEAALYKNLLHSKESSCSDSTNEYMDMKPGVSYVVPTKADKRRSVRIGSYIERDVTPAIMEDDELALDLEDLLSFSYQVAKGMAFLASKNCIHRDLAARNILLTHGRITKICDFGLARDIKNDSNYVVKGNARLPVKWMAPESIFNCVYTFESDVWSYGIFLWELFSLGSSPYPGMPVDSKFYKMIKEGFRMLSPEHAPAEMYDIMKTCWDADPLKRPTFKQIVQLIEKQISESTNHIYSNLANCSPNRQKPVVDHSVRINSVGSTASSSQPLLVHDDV
# [5] = tested on: Mast/stem cell growth factor receptor Kit (Homo sapiens), P10721 [T670I]; conditions: at 1 µM
# [6] = tested on: Mast/stem cell growth factor receptor Kit (Homo sapiens), P10721 [V560G]; conditions: at 0.1 µM
# Chain of Mast/stem cell growth factor receptor Kit (Homo sapiens), P10721 [V560G] (P10721 whole entry V560G): as the sequence (P10721 whole entry T670I) above, with V560G, I670T counted along it
# [7] = tested on: Mast/stem cell growth factor receptor Kit (Homo sapiens), P10721 [V560G]; conditions: at 1 µM
# [8] = target: Tyrosine-protein kinase Lck (Homo sapiens) (UniProt P06239); conditions: at 0.1 µM
# Chain of Tyrosine-protein kinase Lck (Homo sapiens) (P06239 2-509 limits assumed): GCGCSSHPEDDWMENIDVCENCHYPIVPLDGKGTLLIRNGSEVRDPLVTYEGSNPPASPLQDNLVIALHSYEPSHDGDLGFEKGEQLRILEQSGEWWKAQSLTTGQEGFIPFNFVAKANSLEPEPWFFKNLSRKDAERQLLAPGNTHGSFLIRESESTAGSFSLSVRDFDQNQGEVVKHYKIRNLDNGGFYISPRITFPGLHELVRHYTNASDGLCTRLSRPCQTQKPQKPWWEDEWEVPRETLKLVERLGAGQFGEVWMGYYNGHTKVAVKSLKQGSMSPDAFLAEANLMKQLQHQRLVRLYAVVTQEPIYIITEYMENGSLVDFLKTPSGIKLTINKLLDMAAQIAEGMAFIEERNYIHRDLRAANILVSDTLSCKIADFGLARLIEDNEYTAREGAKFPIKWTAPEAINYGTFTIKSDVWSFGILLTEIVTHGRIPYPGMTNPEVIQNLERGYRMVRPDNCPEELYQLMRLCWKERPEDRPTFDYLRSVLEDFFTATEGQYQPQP
# [9] = target: Tyrosine-protein kinase Lck (Homo sapiens) (UniProt P06239); conditions: at 1 µM
# [10] = target: Leukocyte tyrosine kinase receptor (Homo sapiens) (UniProt P29376); conditions: at 0.1 µM
# Chain of Leukocyte tyrosine kinase receptor (Homo sapiens) (P29376 whole entry): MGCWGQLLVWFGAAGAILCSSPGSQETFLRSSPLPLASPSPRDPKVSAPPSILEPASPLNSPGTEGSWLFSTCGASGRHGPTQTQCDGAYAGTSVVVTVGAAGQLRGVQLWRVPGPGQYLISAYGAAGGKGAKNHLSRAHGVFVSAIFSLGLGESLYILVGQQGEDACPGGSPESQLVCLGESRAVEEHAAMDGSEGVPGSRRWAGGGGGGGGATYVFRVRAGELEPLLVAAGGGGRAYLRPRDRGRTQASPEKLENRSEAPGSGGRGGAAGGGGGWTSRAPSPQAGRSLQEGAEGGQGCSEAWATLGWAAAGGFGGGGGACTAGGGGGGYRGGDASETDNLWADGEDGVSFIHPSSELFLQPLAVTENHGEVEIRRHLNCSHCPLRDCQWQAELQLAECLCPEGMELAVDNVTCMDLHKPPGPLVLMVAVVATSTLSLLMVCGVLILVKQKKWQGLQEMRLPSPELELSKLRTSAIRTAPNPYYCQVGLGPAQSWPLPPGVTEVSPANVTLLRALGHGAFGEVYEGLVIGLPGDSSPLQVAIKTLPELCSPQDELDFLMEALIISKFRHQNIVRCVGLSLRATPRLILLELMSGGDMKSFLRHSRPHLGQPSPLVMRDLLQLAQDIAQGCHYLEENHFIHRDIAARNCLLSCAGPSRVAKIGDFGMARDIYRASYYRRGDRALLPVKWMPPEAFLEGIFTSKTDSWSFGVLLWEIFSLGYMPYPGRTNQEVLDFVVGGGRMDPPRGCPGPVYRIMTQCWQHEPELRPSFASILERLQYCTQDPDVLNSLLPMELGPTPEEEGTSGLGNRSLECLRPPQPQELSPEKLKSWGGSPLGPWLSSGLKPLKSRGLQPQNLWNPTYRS
# Chain of Mast/stem cell growth factor receptor Kit (Homo sapiens) (P10721 whole entry): as the sequence (P10721 whole entry T670I) above, with I670T counted along it
# Chain of Mast/stem cell growth factor receptor Kit (Homo sapiens), P10721 [D816V] (P10721 whole entry D816V): as the sequence (P10721 whole entry T670I) above, with I670T, D816V counted along it
smiles,measurement,setting,value
NC(=O)c1ccc2c(-c3ccnc(NCCCO)n3)c(-c3ccc(F)cc3)nn2c1,inhibition,[1],25.4%
same,inhibition,[2],8.24%
same,inhibition,[3],1.86%
same,inhibition,[4],4.73%
same,inhibition,[5],2.71%
same,inhibition,[6],-0.84%
same,inhibition,[7],0.77%
same,inhibition,[8],2.46%
same,inhibition,[9],8.13%
same,inhibition,[10],4.67%
CN1CCC(C(=O)Nc2n[nH]c3nc(-c4ccc(O)cc4)c(Br)cc23)CC1,inhibition,[1],12.5% and 9.42%
same,inhibition,[2],4.08% and -0.48%
same,inhibition,[3],5.39% and 3.49%
same,inhibition,[4],2.44% and 0.42%
same,inhibition,[5],4.98% and 0.1%
same,inhibition,[6],-0.43% and 0.93%
same,inhibition,[7],0.37% and -0.64%
same,inhibition,[8],-0.45% and 3.18%
same,inhibition,[9],7.96% and 12.4%
same,inhibition,[10],11.7% and 9.83%
COc1ccccc1-c1cc(/C=C2\C(=O)Nc3ncc(Br)cc32)cc(Br)c1O,inhibition,[1],27.9%
same,inhibition,[2],4.84%
same,inhibition,[3],1.87%
same,inhibition,[4],3.92%
same,inhibition,[5],3.21%
same,inhibition,[6],1.58%
same,inhibition,[7],4.31%
same,inhibition,[8],2.46%
same,inhibition,[9],8.22%
same,inhibition,[10],3.94%
COc1cccc(Nc2nccc(-c3cnn4ncccc34)n2)c1,inhibition,[1],99.3%
same,inhibition,[2],-1.05%
same,inhibition,[3],4.28%
same,inhibition,[4],60.9%
same,inhibition,[5],95.3%
same,inhibition,[6],40.2%
same,inhibition,[7],78.3%
same,inhibition,[8],3.11%
same,inhibition,[9],11.2%
same,inhibition,[10],4.15%
CNC(=O)c1sc(-n2cnc3cc(OC)c(OC)cc32)cc1OCc1ccccc1C(F)(F)F,inhibition,[1],6.11%
same,inhibition,[2],2.29%
same,inhibition,[3],6.55%
same,inhibition,[4],1.67%
same,inhibition,[5],1.95%
same,inhibition,[6],-0.58%
same,inhibition,[7],0.44%
same,inhibition,[8],3.6%
same,inhibition,[9],11.9%
same,inhibition,[10],2.32%
c1cnn2ncc(-c3ccnc(NCCCN4CCOCC4)n3)c2c1,inhibition,[1],5.88%
same,inhibition,[2],6.89%
same,inhibition,[3],4.06%
same,inhibition,[4],9.96%
same,inhibition,[5],3.97%
same,inhibition,[6],-0.98%
same,inhibition,[7],-1.13%
same,inhibition,[8],1.55%
same,inhibition,[9],1.64%
same,inhibition,[10],2.87%
COc1ccc(Nc2ncc(-c3ccccc3)o2)cc1OC,inhibition,[1],95.9%
same,inhibition,[2],-0.42%
same,inhibition,[3],1.76%
same,inhibition,[4],46.1%
same,inhibition,[5],90.3%
same,inhibition,[6],45.7%
same,inhibition,[7],84.8%
same,inhibition,[8],2.31%
same,inhibition,[9],21.2%
same,inhibition,[10],1.44%
OCCCNc1nccc(-c2c(-c3ccc(F)cc3)nn3cc(C(F)(F)F)ccc23)n1,inhibition,[1],8.99%
same,inhibition,[2],1.58%
same,inhibition,[3],0.33%
same,inhibition,[4],-0.18%
same,inhibition,[5],0.98%
same,inhibition,[6],-1.46%
same,inhibition,[7],-0.39%
same,inhibition,[8],1.91%
same,inhibition,[9],5.83%
same,inhibition,[10],3.02%
CNC(=O)c1cncc(/C=C/c2ccccc2C)c1,inhibition,[1],14.5%
same,inhibition,[2],1.55%
same,inhibition,[3],3.24%
same,inhibition,[4],3.26%
same,inhibition,[5],4.48%
same,inhibition,[6],3.49%
same,inhibition,[7],5.75%
same,inhibition,[8],1.99%
same,inhibition,[9],7.19%
same,inhibition,[10],2.41%
NS(=O)(=O)c1ccc(N/N=C2\C(=O)Nc3cccc(CCc4ccncc4)c32)cc1,inhibition,[1],63.7%
same,inhibition,[2],2.92%
same,inhibition,[3],5.18%
same,inhibition,[4],6.45%
same,inhibition,[5],15%
same,inhibition,[6],4.31%
same,inhibition,[7],14.1%
same,inhibition,[8],2.22%
same,inhibition,[9],5.75%
same,inhibition,[10],1.69%
COc1cc(N2CCN(C(C)C)CC2)ccc1Nc1nc(Nc2cccc3ncccc23)c2cc[nH]c2n1,inhibition,[1],2.29%
same,inhibition,[2],-1.39%
same,inhibition,[3],-2.2%
same,inhibition,[4],0.28%
same,inhibition,[5],0.54%
same,inhibition,[6],0.73%
same,inhibition,[7],6.87%
same,inhibition,[8],0.42%
same,inhibition,[9],3.07%
same,inhibition,[10],34.7%
Cc1cc(O)cc(C)c1/C=C/c1cncc(C(N)=O)c1,inhibition,[1],66.6%
same,inhibition,[2],3.61%
same,inhibition,[3],2.03%
same,inhibition,[4],2.25%
same,inhibition,[5],1.74%
same,inhibition,[6],2.69%
same,inhibition,[7],22.9%
same,inhibition,[8],8.78%
same,inhibition,[9],44.1%
same,inhibition,[10],2.14%
CS(=O)(=O)Nc1ccc(-c2ccc3c(NC(=O)C4CC4)n[nH]c3c2)cc1,inhibition,[1],6.32%
same,inhibition,[2],2.91%
same,inhibition,[3],2.86%
same,inhibition,[4],1.55%
same,inhibition,[5],1.56%
same,inhibition,[6],0.02%
same,inhibition,[7],0.94%
same,inhibition,[8],2.88%
same,inhibition,[9],8.63%
same,inhibition,[10],4.21%
Cc1nnc(-c2cccc(-c3ccc(C(=O)NCC4CC4)cc3)c2)o1,inhibition,[1],9.77%
same,inhibition,[2],1.04%
same,inhibition,[3],7.79%
same,inhibition,[4],5.46%
same,inhibition,[5],5.66%
same,inhibition,[6],0.29%
same,inhibition,[7],2.8%
same,inhibition,[8],2.77%
same,inhibition,[9],2.64%
same,inhibition,[10],4.15%
O=C1Nc2ccccc2/C1=C1\CCc2cc(O)ccc21,inhibition,[1],93.7%
same,inhibition,[2],4.08%
same,inhibition,[3],1.34%
same,inhibition,[4],39.3%
same,inhibition,[5],88.1%
same,inhibition,[6],6.44%
same,inhibition,[7],41.6%
same,inhibition,[8],3.68%
same,inhibition,[9],8.53%
same,inhibition,[10],7.84%
CN(C)CCNC(=O)Nc1ccc(N(C)c2ccnc(Nc3ccc(CS(C)(=O)=O)cc3)n2)cc1,inhibition,[1],57.6%
same,inhibition,[2],3.66%
same,inhibition,[3],3.76%
same,inhibition,[4],4.26%
same,inhibition,[5],6.89%
same,inhibition,[6],11.7%
same,inhibition,[7],54.1%
same,inhibition,[8],3.05%
same,inhibition,[9],8.53%
same,inhibition,[10],3.62%
CCN1CCC(C(=O)Nc2n[nH]c3nnc(-c4cccc(F)c4F)cc23)CC1,inhibition,[1],2.87%
same,inhibition,[2],-0.19%
same,inhibition,[3],-1.53%
same,inhibition,[4],3.1%
same,inhibition,[5],-0.26%
same,inhibition,[6],0.02%
same,inhibition,[7],3.46%
same,inhibition,[8],-0.07%
same,inhibition,[9],2.23%
same,inhibition,[10],-0.09%
Fc1cccc(COc2ccc(Nc3ncncc3C#Cc3ccccc3)cc2Cl)c1,inhibition,[1],7.97%
same,inhibition,[2],9.06%
same,inhibition,[3],7.92%
same,inhibition,[4],3.83%
same,inhibition,[5],6.38%
same,inhibition,[6],-1.39%
same,inhibition,[7],-0.04%
same,inhibition,[8],1.72%
same,inhibition,[9],2%
same,inhibition,[10],4.37%
COc1ccc(-c2nn3ncccc3c2-c2ccnc(Nc3ccc(F)c(F)c3)n2)cc1,inhibition,[1],28.2%
same,inhibition,[2],6.57%
same,inhibition,[3],5.39%
same,inhibition,[4],3.81%
same,inhibition,[5],11.5%
same,inhibition,[6],-0.18%
same,inhibition,[7],4.13%
same,inhibition,[8],7.63%
same,inhibition,[9],39.1%
same,inhibition,[10],4.19%
CS(=O)(=O)CCNCc1ccc(-c2ccc3ncnc(Nc4ccc(OCc5ccccc5)cc4)c3c2)o1,inhibition,[1],8.96%
same,inhibition,[2],2.54%
same,inhibition,[3],2.47%
same,inhibition,[4],3.32%
same,inhibition,[5],4.61%
same,inhibition,[6],4.25%
same,inhibition,[7],1.48%
same,inhibition,[8],4.19%
same,inhibition,[9],22%
same,inhibition,[10],4.28%
NS(=O)(=O)c1cccc(N/C=C2\C(=O)Nc3ccccc32)c1,inhibition,[1],63.9%
same,inhibition,[2],3.62%
same,inhibition,[3],2.43%
same,inhibition,[4],6.57%
same,inhibition,[5],45.2%
same,inhibition,[6],-0.34%
same,inhibition,[7],8.83%
same,inhibition,[8],2.31%
same,inhibition,[9],6.78%
same,inhibition,[10],3.74%
COc1ccc2ncn(-c3cc(O[C@H](C)c4ccccc4C(F)(F)F)c(C(N)=O)s3)c2c1,inhibition,[1],14.7%
same,inhibition,[2],-1.17%
same,inhibition,[3],2.71%
same,inhibition,[4],1.09%
same,inhibition,[5],3.92%
same,inhibition,[6],0.71%
same,inhibition,[7],2.83%
same,inhibition,[8],0.65%
same,inhibition,[9],2.2%
same,inhibition,[10],0.48%
Cc1ccc(-c2cc3c(NC(=O)C4CC4)ncnc3o2)cc1,inhibition,[1],32.2%
same,inhibition,[2],4.08%
same,inhibition,[3],5.68%
same,inhibition,[4],4.38%
same,inhibition,[5],8.01%
same,inhibition,[6],-2.51%
same,inhibition,[7],0.4%
same,inhibition,[8],2.92%
same,inhibition,[9],11.2%
same,inhibition,[10],4.28%
c1ccc(-c2n[nH]cc2-c2ccnc(-c3ccc(OCCn4ccnc4)cc3)c2)nc1,inhibition,[1],11.4%
same,inhibition,[2],3.19%
same,inhibition,[3],19.5%
same,inhibition,[4],1.86%
same,inhibition,[5],3.3%
same,inhibition,[6],1.49%
same,inhibition,[7],4.59%
same,inhibition,[8],0.89%
same,inhibition,[9],12.7%
same,inhibition,[10],0.8%
COc1cc2c(cc1Nc1nc(Nc3cccc(F)c3C(N)=O)c3cc[nH]c3n1)N(C(=O)CN1CCN(C(C)C)CC1)CC2,inhibition,[1],1.51%
same,inhibition,[2],-0.69%
same,inhibition,[3],0.07%
same,inhibition,[4],-0.28%
same,inhibition,[5],-0.5%
same,inhibition,[6],-3.41%
same,inhibition,[7],-2.31%
same,inhibition,[8],2.47%
same,inhibition,[9],0.75%
same,inhibition,[10],27.6%
NS(=O)(=O)c1ccc(N/N=C2\C(=O)Nc3ccc(C(=O)NCc4ccncc4)cc32)cc1,inhibition,[1],12.5%
same,inhibition,[2],3.05%
same,inhibition,[3],12.7%
same,inhibition,[4],1.57%
same,inhibition,[5],4.42%
same,inhibition,[6],1.34%
same,inhibition,[7],10.7%
same,inhibition,[8],2.05%
same,inhibition,[9],8.27%
same,inhibition,[10],2.1%
Nc1nccc(-c2c(-c3ccc(F)cc3)ncn2C2CCNCC2)n1,inhibition,[1],-2.8% and 0.85%
same,inhibition,[2],13% and -2.76%
same,inhibition,[3],1.63% and 3.54%
same,inhibition,[4],-2.81% and 0.49%
same,inhibition,[5],-3.42% and -0.01%
same,inhibition,[6],1.31% and 1.87%
same,inhibition,[7],3.68% and 1.62%
same,inhibition,[8],1.27% and 4.01%
same,inhibition,[9],14.3% and 17.1%
same,inhibition,[10],-2.04% and 0.7%
COC(=O)Nc1nc2cc(Oc3ccc(NC(=O)Nc4ccccc4)cc3)ccc2[nH]1,inhibition,[1],68%
same,inhibition,[2],2.82%
same,inhibition,[3],12%
same,inhibition,[4],4.22%
same,inhibition,[5],8.76%
same,inhibition,[6],25.3%
same,inhibition,[7],67.9%
same,inhibition,[8],2.87%
same,inhibition,[9],4.96%
same,inhibition,[10],2.55%
CC1=C(C(=O)Nc2ccc3[nH]ncc3c2)C(c2ccc(F)cc2)N=C(c2ccc(C(F)(F)F)nc2)N1 (stereo not given),inhibition,[1],5.44%
same,inhibition,[2],-0.02%
same,inhibition,[3],-2.78%
same,inhibition,[4],1.78%
same,inhibition,[5],1.33%
same,inhibition,[6],1.39%
same,inhibition,[7],3.28%
same,inhibition,[8],3.06%
same,inhibition,[9],2.27%
same,inhibition,[10],1.67%
O=C(O[C@H]1CN[C@H](C#Cc2cc3ncnc(Nc4ccc5c(cnn5Cc5ccccc5)c4)c3s2)C1)N1CCOCC1,inhibition,[1],0.9%
same,inhibition,[2],-4.43%
same,inhibition,[3],-0.62%
same,inhibition,[4],-1.83%
same,inhibition,[5],-1.48%
same,inhibition,[6],-1.18%
same,inhibition,[7],-0.48%
same,inhibition,[8],0.34%
same,inhibition,[9],6.67%
same,inhibition,[10],0.04%
COc1cc(Nc2ncc(-c3ccccc3)o2)cc(OC)c1,inhibition,[1],97.2%
same,inhibition,[2],3.13%
same,inhibition,[3],2.77%
same,inhibition,[4],21.6%
same,inhibition,[5],81.7%
same,inhibition,[6],33.6%
same,inhibition,[7],83.5%
same,inhibition,[8],2.6%
same,inhibition,[9],14.5%
same,inhibition,[10],4.67%

# Reference: ChEMBL document CHEMBL1961873, “Compounds: GSK PKIS; Assays: Nanosyn kinase panel” (2012)
